# According to PubChem BioAssay AID1347048 (National Center for Advancing Translational Sciences (NCATS), 2019):
# Hit rate of the full screen: of about 76,000 compounds, about 1,200 (1.6%) were called active. Another 4% or so got no clear call; they are omitted. The sample holds actives, similar compounds and a random draw of the others, so the mix is not that of the screen. Values without a mark were called inactive. Calls come from the whole dose curve.
# Target: Atrial natriuretic peptide receptor 1 (Homo sapiens) (UniProt P16066)
# Sequence (P16066 whole entry, looked up): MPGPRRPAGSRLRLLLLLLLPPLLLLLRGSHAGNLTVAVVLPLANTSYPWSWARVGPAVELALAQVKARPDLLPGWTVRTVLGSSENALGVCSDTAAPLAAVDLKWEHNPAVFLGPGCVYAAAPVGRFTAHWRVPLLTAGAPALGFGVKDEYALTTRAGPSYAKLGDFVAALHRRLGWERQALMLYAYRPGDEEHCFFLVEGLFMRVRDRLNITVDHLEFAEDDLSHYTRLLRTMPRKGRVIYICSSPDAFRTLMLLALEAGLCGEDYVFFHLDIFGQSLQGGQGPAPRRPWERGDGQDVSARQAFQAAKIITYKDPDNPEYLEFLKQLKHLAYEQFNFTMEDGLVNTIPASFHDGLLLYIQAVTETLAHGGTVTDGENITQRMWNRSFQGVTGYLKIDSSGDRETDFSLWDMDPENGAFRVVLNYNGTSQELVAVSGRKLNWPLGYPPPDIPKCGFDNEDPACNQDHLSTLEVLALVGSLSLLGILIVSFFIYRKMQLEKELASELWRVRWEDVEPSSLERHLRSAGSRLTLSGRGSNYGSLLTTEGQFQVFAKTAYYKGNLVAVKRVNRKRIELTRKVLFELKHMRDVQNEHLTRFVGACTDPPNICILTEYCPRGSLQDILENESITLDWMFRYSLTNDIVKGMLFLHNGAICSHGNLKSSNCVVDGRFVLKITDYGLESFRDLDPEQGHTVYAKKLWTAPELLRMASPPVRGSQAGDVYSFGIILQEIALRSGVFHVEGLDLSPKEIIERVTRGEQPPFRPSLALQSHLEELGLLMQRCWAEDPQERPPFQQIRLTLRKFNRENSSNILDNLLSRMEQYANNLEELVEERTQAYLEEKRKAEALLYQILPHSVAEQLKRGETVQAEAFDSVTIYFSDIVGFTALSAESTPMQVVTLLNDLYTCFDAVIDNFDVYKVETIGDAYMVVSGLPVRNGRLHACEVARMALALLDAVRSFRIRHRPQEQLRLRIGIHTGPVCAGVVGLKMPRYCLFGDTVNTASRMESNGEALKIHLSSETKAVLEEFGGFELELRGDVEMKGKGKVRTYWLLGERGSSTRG
# Experiment: Natriuretic polypeptide receptor (hNpr1) antagonism - Primary qHTS; note: nearly all actives have a fitted effect of over 60% in size
# Settings: HEK293 hNpr1 GloSensor cGMP, ANP-stimulated luminescence; series mostly up to 46.3 µM; activity change, negative = inhibition: at the top concentration
# In short: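 Compound pre-incubated 30 min at room temperature on GloSensor-loaded HEK293 cells stably carrying hNpr1 and the pGS-40F cGMP biosensor. Stimulation uses hNppA at 0.1 nM final; luminescence is taken at baseline and 20 min post-agonist.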
# % is set by controls: 0 for no effect and ±100 for the full control effect; potency is the fitted concentration of half-maximal effect.
Structure (SMILES),"activity change, negative = inhibition",Potency
CC1=NS(=O)(=O)N(C)C=C1C(=O)OCc1nc(-c2ccccc2C)no1,0%,–
CCOc1ccc(CC(=O)N2CCC(Cc3nc(-c4cnccn4)no3)CC2)cc1,0.667%,–
O=C(C1CCOCC1)N1CCOC[C@H](Oc2ccccc2)C1,6.7% [at 70.6 µM],–
O=C(c1ccccc1)N1CCOc2ccc(CN3CCc4ccccc4C3)cc2C1,-5.63%,–
O=C(NC1CCCC1)N1CCC(Oc2ccc(-c3noc(C4CC4)n3)cc2)C1 (stereo not drawn),–,8.91 µM (active)
O=c1c2c(n(Cc3ccccc3)n1-c1ccccc1)CN(Cc1ccn[nH]1)CC2,-0.367% [at 70.6 µM],–
COCCN1CCCCCC(O)c2cc(C(=O)Nc3cccc(OC)c3)ccc21 (stereo not drawn),-1.45%,–
c1ccc(Nc2cnc3ccc(-n4ccnc4)nn23)cc1,-6.68% [at 70.6 µM],–
O=c1n(CC2CC2)nc2n1CCC(NS(=O)(=O)c1cccc(F)c1)CC2 (stereo not drawn),-1.4%,–
OC1(Cc2cc(-c3ccccc3)no2)CCN(c2ncncn2)CC1,–,3.55 µM (active)
COc1ccc(CN2C=C(C(=O)OCc3nc(C)no3)C(C)=NS2(=O)=O)cc1,-6.71%,–
Cc1cccc(-n2nc(-c3c(C)nc4scc(CC(=O)NC(C)C(C)C)n4c3=O)cc2C)c1 (stereo not drawn),-1.1%,–
O=C(c1ccoc1)N1CCOc2ccc(CN3CCc4ccccc4C3)cc2C1,3.92%,–
COc1ccc(CN2CCc3nc(C(=O)N4CCOCC4)oc3CC2)cc1OC,-5.72% [at 70.6 µM],–
COc1cc(OC)cc(C(=O)N2CCCC(n3cc(-c4nc(C(C)C)no4)nn3)C2)c1 (stereo not drawn),-11.7%,–
COC(=O)c1c(NC(C)=O)c2cc(NC3CCCCCC3)cnc2n1CC1CCCO1 (stereo not drawn),3.1%,–
Cc1c(C(=O)N2CCCn3nc(C(C)O)cc3C2)sc2nc[nH]c(=O)c12 (stereo not drawn),-0.218%,–
CC(C)N1C(=O)OCC12CCN(C(=O)c1ccc(Oc3ccccc3)cc1)C2 (stereo not drawn),4.3% [at 70.6 µM],–
COc1ccc(NC(=O)N[C@@H]2C=C[C@@H](c3c(C)nn(-c4ccc(C(C)(C)C)cc4)c3C)C2)cc1,-18.6%,–
O=C(NC[C@H]1O[C@H](Cc2cc(-c3ccccc3)on2)CC[C@@H]1O)C1CCC1,3.18% [at 70.6 µM],–
CN(C)c1cc(N2C[C@@H](CN3CCOCC3)C[C@H](CO)C2)ncn1,-8.83%,–
O=C(Cc1ccc(Cl)cc1)N1CCc2c(nc3cc[nH]n3c2=O)C1,1.92%,–
Cc1noc(C)c1-c1nccc2c(=O)cc(N3CCOCC3)oc12,2.24% [at 70.6 µM],–
O=C(NCc1nnc2cc(-c3nc(C4CC4)no3)ccn12)c1ccc(F)cc1Cl,–,7.08 µM (active)
Cc1ccc(OCc2nc(C3CCN(C(=O)c4c5c(nc6ccccc46)CCCC5)CC3)no2)cc1,-19%,–

Structure (SMILES),"activity change, negative = inhibition",Potency
Cn1cc(-c2cc(-c3cccnc3)c3cncn3c2)cn1,-2.47% [at 70.6 µM],–
COc1cccc(-c2noc(CC3CCN(C(=O)c4ccc(F)cc4)CC3)n2)c1,–,5.62 µM (active)
O=C(c1cccc(F)c1)N1CCC(CCOc2ccc(F)cc2)C1 (stereo not drawn),-28.9%,–
CC(C)(C)c1csc(NC(=O)c2ccc3c(c2)OCCN(C2CCC2)C3)n1,–,31.6 µM (active)
COCC(=O)N1CCCC(c2nc(-c3ccc(C)nn3)no2)C1 (stereo not drawn),1.03%,–
Cc1noc(C)c1-c1cnc2[nH]cc(CC(=O)N3CCOCC3)c2c1,–,22.4 µM (active)
O=C(Nc1ccc(C(F)(F)F)cc1)N[C@@H]1C[C@H](CO)[C@@H](O)[C@H]1O,-3.69% [at 70.6 µM],–
O=C(c1cccc(F)c1)N1CCCC(CN2CCOCC2)CC1 (stereo not drawn),4.23%,–
C1CCC(COCCc2noc(C3CNC3)n2)C1,–,12.6 µM (active)
Cc1nn(-c2cccc(Br)c2)c(C)c1[C@@H]1C=C[C@@H](NS(=O)(=O)c2ccccc2)C1,-20.2%,–
COCCNC(=O)Cc1c[nH]c2ncc(-c3cccnc3OC)cc12,-2.92% [at 70.6 µM],–
Cc1ccc(OCc2nc(C3CCN(C(=O)c4noc(C)c4CN4CCCCC4)CC3)no2)cc1,-18%,–
O=C(NCCOc1ccccc1)c1nc2c(o1)CCN(CC1CCCCC1)CC2,-2.91% [at 70.6 µM],–
O=C(Nc1ccccc1)N1CCCCC1c1noc(COc2ccc(F)cc2)n1 (stereo not drawn),-18.6%,–
CCc1nc2c(c(-c3ccc(Cl)cc3)n1)CN(CCC(C)C)CC2,-1.49%,–
O=C(Cn1nc2n(c1=O)CCCC2)Nc1ccc(Cl)cc1,5.33%,–
Cc1ccc(NC(=O)Cn2ccn3nc4c(c3c2=O)CC(C)CC4)cc1Cl (stereo not drawn),1.66%,–
CC1(COCC2CC2)COc2ccc(C(=O)NCc3cccnc3)cc2N1 (stereo not drawn),-4.53% [at 70.6 µM],–
COc1cccc(NC(=O)Cn2c(-c3ccccc3)nc(C)cc2=O)c1,-4.42%,–
COc1ccc(-c2[nH]nc3ncc(C(=O)Nc4ccccc4)nc23)c(C)c1,-2.06% [at 70.6 µM],–
O=C(c1ccncc1)N1CCC(Cc2noc(C3CC3)n2)C1 (stereo not drawn),-1.24%,–
Cc1nc(-c2cn(C3CCCN(C(=O)c4cc(F)ccc4F)C3)nn2)no1 (stereo not drawn),0%,–
COc1ccc(CNC(=O)N2CCC3(CC2)CC(N(C(C)=O)C2CC2)CCO3)cc1 (stereo not drawn),-4.72%,–
CC(C)(Oc1nn(CC2CCOCC2)c2ccccc12)C(=O)NCc1ccccc1,-5.28% [at 70.6 µM],–
CCC(=O)N1CCc2oc(C)c(C(=O)NCCN(C)C)c2C1,3.38%,–

Structure (SMILES),"activity change, negative = inhibition",Potency
C(=C\c1ccccc1)/CN1CCN(c2ncncn2)CC1,-30%,–
NC(=O)C1CCCN(CC(=O)Nc2nc3ccccc3[nH]2)C1 (stereo not drawn),7.47%,–
CC(Cn1cncn1)Nc1nc(-c2ccncc2)nc2c1cnn2C (stereo not drawn),9.2%,–
COc1ccc(CNC(=O)Cc2c[nH]c3ncc(-c4ccccc4)cc23)cc1OC,-27.7% [at 70.6 µM],–
COc1cccc(CN2CCN(Cc3ncccc3C)CC2)c1O,-0.599%,–
Cc1nc(-c2ccncc2)ncc1C(C)Nc1ncnc(C)c1C (stereo not drawn),–,10 µM (active)
CCCCSc1nc(N)cc(N2CCCC(OCc3cccnc3)C2)n1 (stereo not drawn),-19.3%,–
Cc1nn(Cc2ccccc2)c(C)c1[C@@H]1C=C[C@@H](NC(=O)NC2CCCCC2)C1,-22.1% [at 70.6 µM],–
COc1ccccc1C(=O)N1CCCC(n2cc(-c3nc(-c4ccccc4)no3)nn2)C1 (stereo not drawn),–,4.47 µM (active)
Cc1nn2c(c1-c1ccccc1Oc1ccccc1)N(C(=O)C(C)C)CCC2,-16.7% [at 70.6 µM],–
O=C([C@H]1CCC[C@H](O)C1)N(CCC1=CCCCC1)Cc1ccccc1,0.789%,–
CC(C)CNC(=O)CC(c1ccc(F)cc1F)c1c[nH]c2ccccc12 (stereo not drawn),-18.2%,–
COc1ccc(CNC(=O)c2cc3n(n2)CC(c2ccc4c(c2)OCO4)OC3)c(OC)c1 (stereo not drawn),-5.63%,–
COc1ccc(CC(=O)N2CCC(Cc3nc(-c4ccccc4)no3)CC2)cc1OC,–,10 µM (active)
COCC1CN(C(C)=O)CC12CCN(Cc1ccccc1OC)CC2 (stereo not drawn),-1.17%,–
COc1ccc(CNC(=O)c2cccc3c2CCN3C(=O)c2ccc(F)cc2)cc1OC,–,8.91 µM (active)
COc1cc(NC(=O)Cn2c(N3CCc4ccccc4C3)nc(C)cc2=O)cc(OC)c1,-18.2%,–
Cc1nn(-c2ccc(C(C)C)cc2)c(C)c1[C@@H]1C=C[C@@H](NC(=O)CC2(CC(=O)O)CCCC2)C1,-1.22%,–
CN(C)Cc1nnc(C2CC(NC(=O)c3cn4cccnc4n3)C2)n1C (stereo not drawn),9.29%,–
CCc1nc(-c2c3n(c(=O)n(CCc4ccc(OC)cc4)c2=O)CCCC3)no1,0.924%,–
COc1ccc(C(=O)N[C@H]2C[C@@H](c3nc(-c4ccc(OC)cc4)no3)N(C)C2)cc1,-3.43% [at 70.6 µM],–
COc1ccccc1-c1[nH]nc2ncc(C(=O)N3CCN(Cc4ccccc4)CC3)nc12,0.0858% [at 70.6 µM],–
CCNc1cc(N2CCC(CCC(=O)N3CCc4ccccc4C3)CC2)ncn1,–,11.2 µM (active)
CCCN1C(=O)Cc2ccccc2C1C(=O)NCc1cccc(OC)c1OC (stereo not drawn),-21.9%,–
Cc1cccc(CN2CCc3nc(C(=O)Nc4ccc(Cl)cc4)oc3CC2)c1,–,8.91 µM (active)

Structure (SMILES),"activity change, negative = inhibition",Potency
O=C(c1nc2ccccc2[nH]1)N1CCNc2cnc(Nc3ccc(-n4ccnc4)cc3)nc2C1,-12.9%,–
Cc1nc(CCNS(=O)(=O)c2ccc(Cl)cc2)no1,0%,–
COc1ccccc1CNC(=O)CN1CCCC(CO)(CC2CC2)C1 (stereo not drawn),-17%,–
O=C1c2cnc(-c3ccc(O)c(F)c3)nc2OCCN1Cc1ccccc1,-10.8% [at 70.6 µM],–
COC(=O)N1CCCc2nc(C)nc(-c3ccc(O)cc3)c2C1,2.32% [at 70.6 µM],–
CCCn1cnc2c1CN(S(=O)(=O)Cc1ccccc1)[C@H](C(=O)OC)C2,-0.221% [at 70.6 µM],–
CC1(C)C[C@H](NC(=O)c2ccc(C#N)cc2)[C@@]2(CCC(=O)NCCc3c[nH]c4ccccc34)CC[C@](C)(O)C[C@@H]12,1.06%,–
COc1ccc(-c2noc([C@@H]3CCCN3C(=O)Cc3ccccc3Cl)n2)cc1,-1.5%,–
O=C(c1cccc(O)c1)N1CCNc2cnc(Nc3cccc(F)c3)nc2C1,–,22.4 µM (active)
O=C(Nc1cccc(Cl)c1)c1cnc2c(c1)N(C(=O)CCc1ccccc1)CCC2,-5.9% [at 70.6 µM],–
Cc1nn2c(c1-c1ccccc1-c1ccccc1)N(C(=O)CN1CCOCC1)CCC2,-11.1% [at 70.6 µM],–
CN(C)C(=O)c1cccnc1OC1CCN(S(=O)(=O)c2ccc3c(c2)CCCC3)C1 (stereo not drawn),-19.8%,–
Cc1ccc(C(=O)N2CCN(c3cc(-c4ccc(Cl)cc4)[nH]n3)CC2)c(C)c1,–,6.31 µM (active)
COc1ccccc1Nc1cnc2ccc(-c3ccc(OC)c(OC)c3)nn12,-2.18% [at 70.6 µM],–
COc1ccccc1C(=O)N1CCC2(CC1)CC(=O)c1ccccc1O2,-21.6% [at 70.6 µM],–
Cc1noc(C)c1-c1cc(-c2cncnc2)cn2cncc12,0.541% [at 70.6 µM],–
O=C(c1ccno1)N1C[C@@H]2OCC(=O)N(c3ccccc3)[C@@H]2C1,-0.0457% [at 70.6 µM],–
CN1CCCCCC(O)c2cc(C(=O)NCc3ccc(F)cc3)ccc21 (stereo not drawn),-12.6%,–
COc1ccccc1CNC(=O)CCC[C@@H]1[C@H]2CCCN3CCC[C@@H](CN1C(=O)c1ccccc1)[C@@H]23,-2.86%,–
O=C(Nc1ccc2c(c1)CCC2)c1cc2c(s1)CN(C1CC1)C2,–,11.2 µM (active)
CC1(C(=O)NCc2ccc3c(c2)OCO3)CCc2cnc(NCc3ccccc3)nc21 (stereo not drawn),–,35.5 µM (active)
CCOc1ccc(CN2CCC(N3CCCC(C(=O)NC4CC4)C3)CC2)cc1 (stereo not drawn),-5.46%,–
O=C(c1ccc(F)cc1Cl)N1CCC(n2cc(-c3nc(-c4ccccc4)no3)nn2)C1 (stereo not drawn),–,3.98 µM (active)
